In the library only some 4% were active in any assay of this set; here they are far more common.
tim23-1 inh: inhibits growth of tim23-1 mutant yeast | inhibition, % at 20 µM | 1.3% of 330,000 active | AID 463212 | S. cerevisiae tim23-1 growth, BacTiter-Glo luminescence, 24 h;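 active means growth inhibition of the mutant yeast at or above 50%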;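 further: temperature-sensitive mutant grown at 25 °C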
tim10-1 inh: tim10-1 yeast growth inhibition; S. cerevisiae tim10-1 ts strain growth, BacTiter-Glo, 24 h; inhibition, % at 20 µM; 2.2% of 330,000 active; AID 463190;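 active means inhibition of at least 40%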;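 further: mutant grown at 25 °C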
NLRP3 yeast inh: inhibitors of NALP3 inflammasome in yeast. Yeast reconstituted NLRP3/ASC/caspase-1, beta-gal luminescence, 24 h. inhibition, % at 10 µM. 0.39% of 330,000 active. AID 2825;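 active means inhibition of 50% or more; inactive means inhibition below 50%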
TIM10 inh: inhibits growth of TIM10 yeast strain; S. cerevisiae TIM10 strain growth, BacTiter-Glo luminescence, 24 h; AID 463195; 1.4% of 330,000 active; inhibition, % at 10 µM;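 active means inhibition of 40% or more at the single tested concentration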;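 further: wild-type TIM10 isogenic control strain grown at permissive 25 °C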
NALP1 inh: inhibitors of NALP1 inflammasome in yeast; S. cerevisiae NALP1/ASC/caspase-1 growth, X-gal OD620, 72 h; inhibition, % at 10 µM; 0.61% of 280,000 active; AID 2071; in the data active means inhibition mostly above about 24%, no sharp cut-off; inactive means mostly below about 32%
tim10-1 conf: confirmation of tim10-1 mutant yeast growth inhibitors; shares compounds with tim10-1 inh; S. cerevisiae tim10-1 ts strain growth, BacTiter-Glo, 24 h; inhibition, % at 20 µM; 56% of 7,400 active; AID 463213;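 active means inhibition of yeast growth at or above a set limit in either of two repeat tests at 20 µM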;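 further: tim10-1 mutant grown at permissive 25 °C to find synthetic lethal compounds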
tim10 confirm: confirmation of TIM10 yeast growth inhibitors. shares compounds with TIM10 inh. S. cerevisiae tim10 strain growth, BacTiter-Glo luminescence, 24 h. inhibition, % at 10 µM. 63% of 4,600 active;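 active means inhibition of yeast growth at or above a set limit in either of two replicates at 10 µM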; further: this counterscreen used the strain with wild-type TIM10
A number is an active result; . = inactive; / = not tested or not shown.

SMILES | tim23-1 inh | tim10-1 inh | NLRP3 yeast inh | TIM10 inh | NALP1 inh | tim10-1 conf | tim10 confirm
COc1ccc(/C=N\NC(=O)c2cc(O)c(O)c(O)c2)cc1CN1CCN(c2ccc(F)cc2)CC1 | / | / | / | / | . | / | /
CC1CCN(CC(CS(=O)(=O)c2ccc([N+](=O)[O-])cc2)N2CCC(C)CC2)CC1 (stereo not given) | . | 45 | . | 60 | / | 49 | 48
O=C(NCC1CCCO1)C1CCN(C2CCN(C3CCCCCC3)CC2)CC1 (stereo not given) | . | . | . | . | . | / | /
CCCNCc1cc(OC)c(OCc2ccccc2)cc1Br | . | . | . | . | . | / | /
O=C(Nc1ccc(Oc2nnc(-c3ccccc3)c3ccccc23)cc1)c1ccccc1 | . | . | . | . | . | / | /
CCOC(=O)Cc1cnc(NC(=O)CSc2nc(C)c(CC)c(=O)[nH]2)s1 | . | . | . | . | . | / | /
O=C(CCNc1ccc(Cc2ccncc2)cc1)c1ccc([N+](=O)[O-])cc1 | . | 49 | . | 62 | . | 37 | 41
CC1CCN(S(=O)(=O)c2cc(Br)cc(C(=O)NC3=NCCS3)c2)CC1 | . | 46 | . | 41 | . | 32 | 40
O=C(Nc1ccc(Br)cc1)c1cccn1-c1ncc(C(F)(F)F)cc1Cl | . | 47 | . | 52 | . | 43 | 43
C#CCSc1nnnn1-c1ccc(OCC)cc1 | . | . | . | . | . | / | /
CC(C)c1ccccc1NC(=S)NN(Cc1ccccc1)c1ccccc1 | . | 46 | . | 52 | . | 32 | 29
Cc1ccc(OCC(=O)NNC(=O)C(C)Sc2ncnc3sc(C)c(C)c23)cc1 (stereo not given) | . | 42 | . | 55 | . | 42 | .
COc1ccc(C(=O)/C=C\c2ccc(NC(=O)c3cccs3)cc2)cc1 | . | 43 | . | 48 | . | 31 | 40
CCC(=O)Nc1ccc(N2CCCCC2)c(C(=O)Nc2ccccc2C)c1 | . | 41.4 | . | 40.4 | . | . | 38.5
Cc1cc(C)c(S(=O)(=O)N(CC(=O)N2CCCC2)C2CCCCC2)c(C)c1 | . | 40 | . | 43 | / | . | .
Cc1ccc(NC(=S)NCc2ccc3[nH]c4c(c3c2)CCCC4)cc1 | . | 47 | . | 46 | . | 29 | .
O=C(/C=C/c1ccccc1[N+](=O)[O-])c1ccc(F)cc1 | . | 47.2 | . | 42.6 | . | 43.9 | .
CN(CC(=O)Nc1ccc(C#N)cc1)Cc1ccc(Cl)cc1 | . | . | . | . | . | / | /
CN(C)C(=O)N1CCN(S(=O)(=O)c2ccc3ccccc3c2)CC1 | . | . | . | . | . | / | /
COc1cc(C(=O)Oc2ccc3ccc(O)cc3c2)cc(OC)c1OC | . | 47 | . | 42 | . | 32 | 39
CC(C)C(=O)Nc1ccc(NC(=S)NC(=O)c2ccccc2F)cc1 | . | . | . | . | . | / | /
Cc1c(/C=N/NC(=O)c2sc3ccccc3c2Cl)cnn1C | . | 53 | . | 43 | . | 34 | 50
Cn1c2ccccc2c(=O)c2c(=O)n(-c3ccccc3)c(-c3ccc(C(C)(C)C)cc3)nc21 | . | 48 | . | 82 | . | . | .
CC(C)(C)c1cc(OC(=O)c2ccccc2F)ccc1O | . | 45 | . | 48 | . | . | 43
C/C(CC(=O)Nc1ccc(C)c(Cl)c1)=N\NC(=O)Cc1ccccc1 | . | . | . | . | . | / | /
SMILES | tim23-1 inh | tim10-1 inh | NLRP3 yeast inh | TIM10 inh | NALP1 inh | tim10-1 conf | tim10 confirm
O=C(CS(=O)c1ccccc1[N+](=O)[O-])Oc1ccc(Br)cc1 (stereo not given) | . | 81 | . | 51 | . | 64 | 54
COC(=O)CCC(=O)Nc1ccc(Cl)c(Cl)c1 | . | . | . | . | . | / | /
O=C(Nc1cccc(NC(=O)c2ccc([N+](=O)[O-])o2)c1)c1ccco1 | . | 72 | . | 67 | . | 66 | 67
N/C(=N\OC(=O)c1ccc(Cl)c(Cl)c1)c1cccnc1 | . | 60 | . | 72 | . | 47 | 76
O=C(O)CN1C(=O)CC(c2ccccc2)CC1=O | . | . | . | . | . | / | /
Cc1ccc2nc(NC3=NC(CC(=O)O)C(=O)N3)nc(C)c2c1 (stereo not given) | . | . | . | . | . | / | /
O=C1/C(=C/c2ccncc2)CCc2ccccc21 | . | 50.1 | . | 45.1 | / | 56.2 | 55.3
Cc1ccc(-c2nnc(Sc3nc4ccccc4o3)c3ccccc23)cc1 | . | 46 | . | 48 | . | 30 | 38
O=C1CN2C(=Nc3ccc(Br)cc3C2c2ccccc2)CCN1 (stereo not given) | . | . | . | . | . | / | /
CC(=O)Nc1ccc2c(c1)nc(C)n2-c1ccccc1 | . | . | . | . | . | / | /
NC(=O)NC(Cc1ccccc1)C(=O)NCCCSc1ccccc1 (stereo not given) | . | . | . | . | . | / | /
O=C(CN1C2=NCCCN2c2ccccc21)c1ccc(Cl)cc1Cl | . | . | . | . | . | / | /
O=C(O)C1CC(c2ccccc2)=Nc2ccccc2S1 (stereo not given) | . | . | . | . | . | / | /
O=C(CSc1nc(=O)n(Cc2ccccn2)c2c1CCC2)Nc1ccc(F)cc1F | . | . | . | . | / | / | /
Cc1ccc(Cl)cc1NC(=S)NCCCSC1CCCCC1 | . | 42 | . | 42 | . | . | .
CCOc1cccc2sc(N(CCCN(C)C)C(=O)c3ccc(S(=O)(=O)N4CCc5ccccc5C4)cc3)nc12 | . | 45 | . | 42 | . | . | 32
CC1CCCCN1S(=O)(=O)c1ccc(C(=O)N(CCCN(C)C)c2nc3ccc(Br)cc3s2)cc1 (stereo not given) | . | . | . | . | . | / | .
O=C(Nc1ccc(OCC(F)(F)C(F)F)c(C(F)(F)F)c1)c1ccc(Cl)cc1 | . | 53 | . | 58 | / | 35 | .
COc1ccc(-c2nc(-c3ccccc3)nc(N3CCN(C)CC3)c2C#N)cc1 | . | 45 | . | 53 | . | . | .
CC(C)OC(=O)CSc1nc(N)c(C#N)c(-c2cccs2)c1C#N | . | . | . | . | . | / | /
CCOC(=O)CNC(c1ccccc1)c1cc(Br)ccc1NC(=O)CCN1CCOCC1 (stereo not given) | . | 45 | . | 55 | 98 | 40 | 40
COc1cccc(N2C(C(C)=O)=NN(c3ccccc3)C2c2ccc(N3CCOCC3)cc2)c1 (stereo not given) | . | 48 | . | 42 | . | 32 | .
C=CCn1c(=O)/c(=C/c2ccc(O)cc2)s/c1=C(/C#N)c1nnc2n1CCCCC2 | . | . | . | . | . | / | /
O=C(Nc1nnc(CC2=CCCCC2)s1)c1cccs1 | . | 47 | . | 72 | . | 42 | .
COC(=O)CSc1nc(C)c(C)c(C)c1C(N)=O | . | . | . | . | . | / | /

Source: PubChem
